Abeta yeast res = restores growth of yeast expressing A-beta42 peptide. Potency, µM (series often up to 46.1 µM), most hits filed as activators. yeast expressing A-beta42, growth rescue, OD600, 48 h; response scale: 0% DMSO, 100% iron-clioquinol control. 0.063% of 410,000 active; further: nearly all actives have a fitted effect of over 55% in size
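Growth rescue measured by 600 nm absorbance after 48 h yeast culture at 30 C with compound. Values normalized between DMSO and an equimolar ferric chloride plus clioquinol control.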
FUS yeast rescue = suppressors of FUS proteinopathy in yeast; S. cerevisiae FUS-expressing, growth rescue, OD600, 24 h; Potency, µM (doses to about 76.6 µM), hits mostly activators; 0.24% of 390,000 active; further: nearly all actives have a fitted effect of over 55% in size
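Galactose (2%) drives FUS expression in yeast precultured in raffinose; seeding density OD 0.005. Test compounds incubated 24hr at 30C and 99% humidity before absorbance at 600 nm was measured.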
TDP-43 yeast inh = rescues yeast growth from TDP-43 toxicity; 1.8% of 410,000 active; AID 652104; TDP-43 expressing yeast growth rescue, BacTiter-Glo, 24 h; Potency, µM (series often up to 46.1 µM), hits mostly activators; further: nearly all actives have a fitted effect of over 50% in size
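Readout is BacTiter-Glo luminescence of cell growth, so inhibitors register as activators. TDP-43-expressing yeast at OD600=0.02 in galactose medium, after raffinose pregrowth to mid-log, were incubated with compound for 24 hr at 30 deg C.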
aSyn yeast inh = inhibitors of alpha-synuclein toxicity in yeast; 0.14% of 370,000 active; Potency, µM (titrated, usually from 46.1 µM), usual class: activators; Yeast expressing alpha-synuclein, growth rescue, BacTiter-Glo, 24 h; AID 652106; further: nearly all actives have a fitted effect of over 65% in size
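Rescue of yeast growth: cells expressing toxic alpha-synuclein, induced in galactose at OD600 0.02, incubated with compound 24 h at 30 C. ATP luminescence quantified growth; inhibitors of toxicity appear as activators.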
Each line names hits and unclear results; the compound was inactive in the other large screens; ! = repeats disagree. An excerpt weighted towards active compounds, which were near 2.1% of everything screened. The call rests on the fitted dose curve; in most records, active means well fitted curve in the direction sought with a large enough effect; inconclusive means small, poorly fitted or top-dose-only effect, or another doubt; inactive means no such curve, though single readings can be large; an effect the other way counts as inactive or inconclusive.

Oc1ccccc1Cc1c(O)ccc2ccccc12	TDP-43 yeast inh 16µM
CN(Cc1ccccc1)C(=S)NC(=O)c1cccs1	Abeta yeast res 13µM, TDP-43 yeast inh inconclusive
Fc1cc(Br)ccc1NC(=S)Nc1ccccc1	TDP-43 yeast inh inconclusive (no result: FUS yeast rescue)
O=C1CC(c2ccc(Br)cc2)c2c(ccc3ccccc23)N1 (stereo not drawn)	TDP-43 yeast inh 35.5µM (no result: aSyn yeast inh)
O=C1C2C(c3ccccc3)C=CC(c3ccccc3)C2C(=O)N1CCO (stereo not drawn)	none
Cc1snc(SCC(=O)c2ccc([N+](=O)[O-])cc2)c1C#N	TDP-43 yeast inh 22µM
Cc1ccc(OCC(=O)Nc2ccc(Cl)cc2)c([N+](=O)[O-])n1	TDP-43 yeast inh 13µM
COc1ccc(-c2[nH]c(-c3ccc(F)cc3)nc2SCC(=O)Nc2ccc(OC)c(OC)c2)cc1	FUS yeast rescue inconclusive (no result: aSyn yeast inh)
CCOC(=O)c1ccc(NC(=O)c2nc[nH]c2C(=O)N[C@@H](C)C(=O)OC(C)(C)C)cc1	TDP-43 yeast inh 28µM
Cc1nc(-c2cccnc2)sc1C(=O)Nc1cccc(C(F)(F)F)c1	TDP-43 yeast inh 13µM
CC(C)c1ccc(NC(=O)C2Cc3c(-c4ccc5c(c4)OCO5)ccnc3O2)cc1 (stereo not drawn)	FUS yeast rescue inconclusive, TDP-43 yeast inh 35µM
COc1ccc(C2c3c(oc4ccc(F)cc4c3=O)C(=O)N2Cc2ccc3c(c2)OCO3)cc1 (stereo not drawn)	none (no result: aSyn yeast inh)
C=C(C)CNC(=S)NN=C1c2ccccc2-c2ccccc21	none
COc1ccc2cc(C(=O)NCc3ccc4c(c3)CCN4C(=O)c3ccc(F)cc3)[nH]c2c1	TDP-43 yeast inh 16µM (no result: aSyn yeast inh)
COc1cccc(-c2nnc3sc(C4CCCCC4)nn23)c1	TDP-43 yeast inh inconclusive
COc1ccc(CC(=O)NCCc2csc(-c3ccc(C(F)(F)F)cc3)n2)cc1	none
CCOc1cccc(/C=N\NC(=O)Cc2cccs2)c1O	none (no result: Abeta yeast res, TDP-43 yeast inh, aSyn yeast inh)
C=C1C=C(C(F)F)n2ncc(C(=O)NCc3ccccc3OC)c2N1	none (no result: Abeta yeast res, FUS yeast rescue, TDP-43 yeast inh)
CC(C)(O)CCc1c(-c2ccc(O)cc2O)oc2c3c(cc(O)c2c1=O)OC(C)(C)C=C3	FUS yeast rescue inconclusive, TDP-43 yeast inh 12.6µM
CCOc1ccc(-c2cc(NC(=O)c3ccccc3)c(C(=O)OC)s2)cc1	none (no result: aSyn yeast inh)
O=C(CSCc1cccc(Br)c1)N/N=C/c1ccc2c(c1)OCO2	Abeta yeast res inconclusive, TDP-43 yeast inh inconclusive
O=C(NCCc1csc(-c2cccc(F)c2)n1)c1ccc(Br)o1	TDP-43 yeast inh 32µM (no result: aSyn yeast inh)
COc1ccc(NC(=O)c2cc(-c3ccc(F)cc3OC(C)C)n[nH]2)c(OC)c1	TDP-43 yeast inh 25.1µM
CC(C)(C)OC(=O)N1CCC(CC2CC(c3ccccc3)=NO2)(C(=O)O)CC1 (stereo not drawn)	TDP-43 yeast inh 22µM
CC1(Cc2ccc(Cl)cc2)C(=O)Nc2c(Cl)cccc21 (stereo not drawn)	TDP-43 yeast inh inconclusive, aSyn yeast inh 5µM
COc1cc(OC)c(NC(=O)Nc2nnc(N(C)C3CCCCC3)s2)cc1Cl	none (no result: aSyn yeast inh)
C[C@H](NC(=O)OC(C)(C)C)C(=O)N/N=C/C1=Cc2ccccc2OC1	none
C=CCn1c(SCC(N)=O)nnc1-c1ccc(C)cc1	none (no result: Abeta yeast res, TDP-43 yeast inh, aSyn yeast inh)
O=C(Nc1ccccc1)C1Cc2c(-c3ccccc3Oc3ccccc3)ccnc2O1 (stereo not drawn)	none
CCOC(=O)c1c(C)[nH]c(C)c1S(=O)(=O)N1CCCC(C(=O)Nc2ccccc2OCC)C1 (stereo not drawn)	none (no result: aSyn yeast inh)
Cc1c(-c2nc(-c3ccc4c(c3)OCO4)no2)nnn1-c1cccc(C(F)(F)F)c1	none (no result: aSyn yeast inh)
CCOC(=O)c1cc(-c2ccc(C)cc2)n(CC(=O)Nc2ccc(OC)cc2OC)c1C	none (no result: aSyn yeast inh)
Cc1cc(-c2nc(-c3ccncc3)no2)ccc1[N+](=O)[O-]	TDP-43 yeast inh 11µM
CCCCN(CCCC)c1ncnc2c1cnn2-c1cccc(C)c1	none (no result: aSyn yeast inh)
CCOC(=O)c1c(C)nc(C(Cl)(Cl)Cl)nc1N	TDP-43 yeast inh 11µM
O=C(Nc1ccccc1)OCCc1ccccc1	TDP-43 yeast inh 35.5µM
Cn1cc(-c2cc3n(n2)CCC(=O)N3CCCC(=O)NCc2ccccc2Cl)c2ccccc21	none (no result: aSyn yeast inh)
Clc1ccc(-c2nc3cnccn3c2NC2CCCC2)cc1	TDP-43 yeast inh 12.6µM
Cc1nonc1OC(C)CNc1ccc([N+](=O)[O-])cc1 (stereo not drawn)	TDP-43 yeast inh 20µM
Cc1nc(S(=O)(=O)c2ccc(Cl)cc2Cl)nc2c1CCC2	none
Nc1ccccc1C(=O)Nc1cccc2ccccc12	TDP-43 yeast inh 14µM
CCCCn1nnnc1C(c1ccccc1)N1CCN(c2ccc(C)cc2)CC1 (stereo not drawn)	TDP-43 yeast inh 35.5µM
CCCn1ncc2c(Nc3ccc(C)c(C)c3)ncnc21	TDP-43 yeast inh 11µM
CC(C)c1ccc(-n2cnn(-c3ncccc3[N+](=O)[O-])c2=O)cc1	TDP-43 yeast inh 11µM
CCOC(=O)C1CCCN(CCC(=O)Nc2ccc(OC)cc2OC)C1 (stereo not drawn)	none (no result: aSyn yeast inh)
CCCOC(=O)c1cccc(Nc2nc(CCC)cc(=O)[nH]2)c1	FUS yeast rescue inconclusive, TDP-43 yeast inh 18µM (no result: aSyn yeast inh)
COCCNc1nc2cc(-c3ccc(C)cc3)sc2c(=O)n1C	TDP-43 yeast inh 11µM
O=C(Nc1ccc(Cl)c(C(F)(F)F)c1)C(=O)N1CCCCC1	TDP-43 yeast inh 18µM (no result: FUS yeast rescue)
CC1CN(C(=O)CCC(=O)Nc2cc(F)ccc2F)c2ccccc2S1 (stereo not drawn)	TDP-43 yeast inh 11µM (no result: aSyn yeast inh)
CC(C)c1ccc(NC(=O)C2Cc3c(-c4ccco4)ccnc3O2)cc1 (stereo not drawn)	TDP-43 yeast inh 35µM, aSyn yeast inh inconclusive
O=C(/C=C/c1ccccc1)CC(O)(c1ccccc1)C(F)(F)F (stereo not drawn)	TDP-43 yeast inh 12.6µM, aSyn yeast inh inconclusive
Cc1oc(-c2ccc3c(c2)OCCO3)cc1C(=O)O	none (no result: FUS yeast rescue)
Cc1ccc(S(=O)(=O)NCC(c2ccco2)N2CCN(c3ccccc3F)CC2)cc1 (stereo not drawn)	none (no result: aSyn yeast inh)
COc1ccc(Cl)cc1NC(=O)c1c(NCc2cccnc2)sc2c1CCC(C)C2 (stereo not drawn)	TDP-43 yeast inh 22µM (no result: aSyn yeast inh)
Brc1ccc(-c2nc3ccc(Br)cn3c2Cc2ccccc2)cc1	none
CCc1ccc(/C=C2/SC(=S)NC2=O)cc1	none (no result: Abeta yeast res, FUS yeast rescue, TDP-43 yeast inh)
CCCCNc1c(-c2ccc(OC)c(SC3CCCCC3)c2)nc2cnccn12	FUS yeast rescue 31.6µM
Cc1ccccc1Cn1cnc2c([N+](=O)[O-])c(C)c(C)cc21	TDP-43 yeast inh 13µM
Cc1ccc(N2CC(C(=O)Nc3nnc(SCc4ccccn4)s3)CC2=O)cc1 (stereo not drawn)	none
CC1=C(C(=O)Nc2cccc(Cl)c2C)C2(CCCCCC2)OC1=O	TDP-43 yeast inh inconclusive (no result: aSyn yeast inh)

Screening results from PubChem.
